# Most compounds without a hit are left out; they make up all but 4.7% or so of the library.
# EBV LMP1 NFkB: reduces LMP1-driven NF-kappaB luciferase signal; 350,000 tested, 0.69% active; AID 504558; inhibition, % at 12.5 µM; LMP1-induced NF-kappaB luciferase reporter cells, luminescence; in the data active means inhibition above about 41%; inconclusive means no clear call, values can overlap the other calls
# TROY signal inh: inhibitors of TROY-dependent NF-kB signaling | Q293 LMP1-TROYcd NF-kB luciferase reporter, 4 h | inhibition, % at 10 µM | 360,000 tested, 0.98% active;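 active means compounds whose plate-normalised and pattern-corrected inhibition of the luciferase reporter signal at the single screening dose is 50% or more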
# TWEAK Fn14 block: blocks TWEAK-Fn14 interaction in a reporter cell assay; inhibition, % at 10 µM; 360,000 tested, 2% active; AID 1159606; TWEAK-stimulated Fn14 reporter cells, luciferase luminescence, 8 h; in the data active means inhibition above about 50%
# HSF-1 act: increases HSF-1 driven luciferase reporter signal. NIH3T3-HGL HSF-1 luciferase reporter, MG132, 8 h; 100% = twice DMSO control signal. activation, % at 9 µM. 300,000 tested, 1.7% active. AID 504408;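 active means mean replicate activation of at least 50% with a set share of replicates each reaching 50%; inconclusive means only one of those two conditions met; inactive means mean below 50% and too few replicates reaching it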
# HSP90 refold inh: HSP90 refolding inhibition in rabbit reticulocyte lysate; luciferase refolding luminescence, 3 h; inhibition, % at 5.6 µM; 290,000 tested, 0.91% active; AID 1789;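 active means inhibition above the screen-wide mean plus 3 SD, computed separately per campaign, cut at about 16% in these data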;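 further: inhibitors lower the luminescence because luciferase stays unfolded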
# HSF1 inhib: HSF1 inhibition; NIH3T3-HGL HSE-luciferase, MG132-induced, luminescence 8 h; stronger effect = lower value; activity change, negative = inhibition, % at 7.5 µM (by protocol); 300,000 tested, 0.77% active; AID 2098;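 active means more than half of replicate wells show activity change below -50%, luminescence cut by over half; inconclusive means some wells, but at most half, below -50%; inactive means no replicate well below -50%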;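 further: luciferase reports HSF-1 transcriptional activity via heat shock element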
# HSP90 confirm: HSP90 inhibition, confirmation assay; shares compounds with HSP90 refold inh; rabbit reticulocyte lysate, luciferase refolding luminescence, 3 h; inhibition, % at 5.9 µM; 2,300 tested, 64% active; AID 1846; in the data active means inhibition above about 18%
# FLuc counter: blocks native firefly luciferase in HSP90 counter-screen | shares compounds with HSP90 refold inh | 2,300 tested, 48% active | purified native firefly luciferase, luminescence | inhibition, % at 5.9 µM;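 active means inhibition above the mean inhibition of all tested sample wells plus 3 SD, cut at about 10% in these data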
# Target sequence (P08659 whole entry, looked up): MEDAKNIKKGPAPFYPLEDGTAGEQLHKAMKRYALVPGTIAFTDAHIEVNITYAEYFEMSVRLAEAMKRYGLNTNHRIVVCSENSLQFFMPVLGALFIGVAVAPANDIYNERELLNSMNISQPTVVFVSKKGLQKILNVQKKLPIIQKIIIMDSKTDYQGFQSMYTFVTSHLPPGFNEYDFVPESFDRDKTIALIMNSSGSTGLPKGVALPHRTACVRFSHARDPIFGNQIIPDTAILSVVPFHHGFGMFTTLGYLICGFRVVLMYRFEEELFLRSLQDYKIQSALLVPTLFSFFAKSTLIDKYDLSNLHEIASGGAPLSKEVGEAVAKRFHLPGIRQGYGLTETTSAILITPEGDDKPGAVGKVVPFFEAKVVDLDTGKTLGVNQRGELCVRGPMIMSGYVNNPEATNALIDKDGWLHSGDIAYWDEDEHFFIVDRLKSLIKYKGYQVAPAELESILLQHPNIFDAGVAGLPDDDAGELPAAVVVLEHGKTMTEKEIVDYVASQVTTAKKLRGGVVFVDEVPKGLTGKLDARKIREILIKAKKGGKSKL
# Hits are given with their value; n = inactive; u = inconclusive; x = no result shown.
SMILES,EBV LMP1 NFkB,TROY signal inh,TWEAK Fn14 block,HSF-1 act,HSP90 refold inh,HSF1 inhib,HSP90 confirm,FLuc counter
C=CCSc1nnc(-c2ccccc2N=Cc2c(C)[nH]n(-c3ccccc3)c2=O)c(=O)[nH]1,n,n,n,n,22,n,n,n
CC1Cc2cc(/C(O)=C3/C(=O)C(=O)N(CC4CCCO4)C3c3ccco3)ccc2O1 (stereo not given),n,n,n,n,22,-56,n,12
CCN(CC)c1ccc(/C=C(\C#N)c2ccccn2)cc1,n,70.9,76.9,n,21.2,-58.3,69.6,60.5
CCN(/N=C/c1ccc(Cl)cc1)c1cc(=O)n(C)c(=O)[nH]1,n,n,n,n,n,n,x,x
CCCNC1=C(N(C(C)=O)c2cccc(F)c2)C(=O)c2ccccc2C1=O,n,n,79,n,82,n,n,n
CCCc1c(C(=O)Nc2ccc(N3CCOCC3)cc2)cnn1-c1ccccc1,n,n,n,n,n,n,x,x
COc1cccc(C(C)(O)c2nc(-c3ccc(N(C)C)cc3)cs2)c1 (stereo not given),x,n,n,x,x,x,x,x
Cc1ccccc1-c1cc2c(nn1)-c1ccccc1C2=O,n,85,n,n,74,n,n,n
COc1ccc(C(=O)Nc2ccccc2C(=O)N/N=C/c2ccncc2)cc1OC,n,n,n,n,29,n,61,19
COc1cccc(C(O)c2nc(-c3cccc(CO)c3)cs2)c1 (stereo not given),x,n,n,x,x,x,x,x
COC(=O)c1cc(C)nc2c1C(=O)C(=O)C=C2N1CCOCC1,n,n,103.2,n,44.7,n,91.1,n
Cc1cc(Br)ccc1NC(=O)C1CCN(C(=O)c2ccco2)CC1,n,n,n,n,75,n,n,n
Cn1nc(C(C)(C)C)cc1NC(=O)C1(C)CCN1C(=O)Cc1ccc(-c2ccccc2)cc1 (stereo not given),x,n,n,x,x,x,x,x
CC(C)NC(=O)OCc1c(COC(=O)NC(C)C)c([N+](=O)[O-])n2c1CCC2,x,n,n,x,x,x,x,x
Cc1ccc(CSc2nc3ccncc3[nH]2)cc1,47,n,n,n,63,n,80,69
COc1cc(SC)ccc1C(=O)Nc1nc2ccccc2[nH]1,96,84,100,n,99,-92,97,92
CC1(C)CC(=O)C2=C(C1)OC1=C(C(=O)CC(C)(C)C1)C2c1ccccc1Cl,n,n,n,x,x,x,x,x
O=S(=O)(Cc1ccccc1)N(O)c1ccccc1,n,n,n,n,88,n,92,n
C=C(C)CSc1nc2ncccc2[nH]1,n,n,n,n,n,n,x,x
CC(C)(C)N=C1NN=C(c2cc3ccccc3o2)CS1,n,70,63,n,20,n,29,23
Cc1nc(N)sc1-c1csc(Nc2cccc(O)c2)n1,n,n,n,n,31,n,n,n
CC1(C(=O)NCc2ccc(Cl)cc2)CCN1C(=O)Cc1cccs1 (stereo not given),x,n,n,x,x,x,x,x
Cc1ccc2c(c1)C1(SC(C)C(=O)N1c1ccc(Cl)cc1)C(=O)N2 (stereo not given),x,n,n,x,x,x,x,x
CC(=O)Nc1ccc(-c2cn3cc(C)ccc3n2)cc1,n,n,n,n,n,n,x,x
O=C(Nc1cccc(O)c1)c1cc(-c2ccc3c(c2)OCO3)on1,n,64,95,n,68,n,92,85
COc1ccc(C(=O)/C=C/c2ccc(OC)c(COc3ccc(F)cc3)c2)cc1,n,n,n,n,24,n,21,n
Cc1ccc2[nH]c3c(=O)n(CCCN4CCOCC4)cnc3c2c1,n,n,n,n,n,n,x,x
CN=c1scc(-c2ccccc2Br)n1/N=C/c1ccc[nH]1,x,x,x,n,61.5,n,72.3,70.1
O=C(N/N=C\c1ccc(-c2ccccc2[N+](=O)[O-])o1)C1COc2cc3ccccc3cc2O1 (stereo not given),n,n,n,n,22.0,n,n,n
CCc1cccc(OCC(=O)Nc2ccccc2N2CCCC2)c1,n,n,n,n,x,n,x,x

# Bioassay records as filed in PubChem.
